In the supplement of paper PMC9694430:
Counter-ions that a name gives are not always drawn.

system: LOC_OS03G04050-cb001; test: thermal shift delta Tm vs DMSO control; higher = stronger stabilization (binding); conditions: 12.5 µM; protein concentration 2 µM
Summary of the method: (§1)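 Heating from 25°C to 95°C at 0.05°C/s, fluorescence was recorded for 19.5 μl wells of 2 μM E. coli-expressed, purified rice kinase domain in 100 mM potassium phosphate pH 7.5, 150 mM NaCl, 10% glycerol and 5 × SYPRO Orange with compound in DMSO. Boltzmann fits gave melting temperatures for this differential scanning fluorimetry assay. The shift reported is the mean of three replicates against the DMSO-only protein.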
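Note: purified Escherichia coli-expressed rice kinase domain construct.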

| SMILES | thermal shift delta Tm [°C] |
| --- | --- |
| COc1ccc2c(c1)[C@]1(C[C@H]1c1ccc3c(/C=C/c4ccc(CN5C[C@@H](C)O[C@@H](C)C5)cc4)n[nH]c3c1)C(=O)N2 | 0.73 |
| O=C(Nc1nc2cccc(-c3ccc(CN4CCS(=O)(=O)CC4)cc3)n2n1)C1CC1 [Filgotinib (GLPG0634)] | 0.6 |
| CCn1c(-c2nonc2N)nc2c(C#CC(C)(C)O)ncc(OC[C@H]3CCCNC3)c21 | 0.51 |
| Cc1cnc(Nc2ccc(OCCN3CCCC3)cc2)nc1Nc1cccc(S(=O)(=O)NC(C)(C)C)c1 | 0.72 |
| Cc1cc(Nc2cc(N3CCN(C)CC3)nc(/C=C/c3ccccc3)n2)n[nH]1 [ENMD-2076 L-(+)-Tartaric acid] | 0.44 |
| CC#CC(=O)N1CC[C@@H](n2c(=O)n(-c3ccc(Oc4ccccc4)cc3)c3c(N)ncnc32)C1 [ONO-4059 (GS-4059) hydrochloride] | 0.51 |
| CCN1CCN(Cc2ccc(Nc3ncc(F)c(-c4cc(F)c5nc(C)n(C(C)C)c5c4)n3)nc2)CC1 | 0.17 |
| CN(C)C[C@@H]1CCn2cc(c3ccccc32)C2=C(C(=O)NC2=O)c2cn(c3ccccc23)CCO1 | 0.36 |
| CN1CCN(Cc2ccc(NC(=O)Nc3ccc(Oc4ccnc(N)n4)cc3)cc2C(F)(F)F)CC1 | 0.12 |
| O=C(NOCCO)c1ccc2cncn2c1Nc1ccc(I)cc1F | 0.75 |
| CCCCCCCCCCCCc1ccc(S(=O)(=O)Nc2nncs2)cc1 | 0.7 |

system: LOC_OS03G12390-cb001; test: as above; conditions: 12.5 µM; protein concentration 2 µM
Summary of the method: as §1

| SMILES | thermal shift delta Tm [°C] |
| --- | --- |
| CC(C)(C)c1cnc(CSc2cnc(NC(=O)C3CCNCC3)s2)o1 | 0.18 |
| CN(C)C/C=C/C(=O)Nc1cc2c(Nc3ccc(F)c(Cl)c3)ncnc2cc1O[C@H]1CCOC1 [Afatinib (BIBW2992) Dimaleate] | 2.3 |
| O=C1c2c(O)cc(O)cc2OC(c2ccc(O)c(O)c2)C1O (stereo not drawn) [Taxifolin (Dihydroquercetin)] | 0.47 |
| CCN(CC)CCNC(=O)c1c(C)[nH]c(/C=C2\C(=O)Nc3ccc(F)cc32)c1C [Sunitinib Malate] | 7.66 |
| COc1cc(Nc2ncc(F)c(Nc3ccc4c(n3)N(COP(=O)(O)O)C(=O)C(C)(C)O4)n2)cc(OC)c1OC [Fostamatinib (R788)] | 7.17 |
| CC(C)(C)c1nc(-c2ccc(NC(=O)Nc3cccc(C(F)(F)F)c3)c3ccccc23)c2c(N)nccn12 [kira6] | 2.25 |
| CNC(=O)c1cc(Oc2ccc(NC(=O)Nc3ccc(Cl)c(C(F)(F)F)c3)cc2)ccn1 [Sorafenib Tosylate] | 1.41 |
| CC(=O)Nc1nc(C)c(-c2ccc(Cl)c(S(=O)(=O)NCCO)c2)s1 | 0.64 |
| CCc1nc(-c2cccc(C)c2)c(-c2ccnc(NC(=O)c3ccccc3)c2)s1 | 0.6 |
| C[C@@]1(C(=O)Nc2ccc(F)nc2)CCCN1c1nc(Nc2cc(C3CC3)n[nH]2)c2cccn2n1 | 0.55 |
| COc1ccc(Cl)cc1NC(=O)Nc1cc(C)nc2ccccc12 | 0.21 |
| C=CC(=O)Nc1cccc(Nc2nc(Nc3ccc(OCCOC)cc3)ncc2F)c1 | 6.16 |
| CC(C)c1c2cc(-c3ccnc(NC4CCC(NC5CCOCC5)CC4)n3)ccc2nn1C (stereo not drawn) | 0.78 |
| C[C@H]1CNC(=O)c2cnn3ccc(nc23)N[C@H](C)c2cc(F)ccc2O1 | 0.55 |
| Cn1cc(-c2ccc3c(c2)CCN3C(=O)Cc2cccc(C(F)(F)F)c2)c2c(N)ncnc21 | 0.39 |
| Cn1c(=O)c(F)c(Nc2ccc(I)cc2F)c2c(=O)n(C[C@@H](O)CO)cnc21 | 0.07 |
| CNC(=O)c1cccc(-c2ccc3c(N4CCOC[C@@H]4C)nc(N4CCOC[C@@H]4C)nc3n2)c1 [Vistusertib (AZD2014)] | -0.33 |
| Cc1nc(Nc2cnn(C3CCNCC3)c2)nc2c1N(C)C(=O)c1cc3ccccc3cc1N2C | 1.89 |
| COc1cc2/c(=N/c3ccc(Br)cc3F)nc[nH]c2cc1OCC1CCN(C)CC1 [Vandetanib (ZD6474)] | 2.45 |

| SMILES | thermal shift delta Tm [°C] |
| --- | --- |
| CCn1c(C(=O)N(C2CC2)C2CC2)cc2c3c(ncn3C)c(Nc3cc(C)n(C)n3)nc21 | 1.55 |
| OCCn1cc(-c2cnc3nnn(Cc4ccc5ncccc5c4)c3n2)cn1 | -0.07 |
| N#CC[C@H](C1CCCC1)n1cc(-c2ncnc3[nH]ccc23)cn1 | 2.16 |
| CCn1nc(C2CCN(C(=O)CCO)CC2)nc1-c1cnc(N)c(-c2nnc(C(C)(C)C)o2)n1 | 4.97 |
| CC(C)(C)c1cc(NC(=O)Nc2ccc(Oc3ccnc4[nH]c(=O)cnc34)cc2F)n(-c2ccccc2)n1 | 4.04 |
| CO[C@H]1CC[C@H](N2C(=O)CNc3ncc(-c4ccc(C(C)(C)O)nc4)nc32)CC1 | -0.22 |
| CC[C@@H]1C(=O)N(C)c2cnc(Nc3ccc(C(=O)N[C@H]4CC[C@H](N5CCN(CC6CC6)CC5)CC4)cc3OC)nc2N1C(C)C [Volasertib (BI 6727)] | 0.73 |
| COc1ccc2c(c1)[C@]1(C[C@H]1c1ccc3c(/C=C/c4ccc(CN5C[C@@H](C)O[C@@H](C)C5)cc4)n[nH]c3c1)C(=O)N2 | 0.7 |
| O=C(Nc1nc2cccc(-c3ccc(CN4CCS(=O)(=O)CC4)cc3)n2n1)C1CC1 [Filgotinib (GLPG0634)] | 0.31 |
| CCn1c(-c2nonc2N)nc2c(C#CC(C)(C)O)ncc(OC[C@H]3CCCNC3)c21 | -0.08 |
| Cc1cnc(Nc2ccc(OCCN3CCCC3)cc2)nc1Nc1cccc(S(=O)(=O)NC(C)(C)C)c1 | 3.03 |
| Cc1cc(Nc2cc(N3CCN(C)CC3)nc(/C=C/c3ccccc3)n2)n[nH]1 [ENMD-2076 L-(+)-Tartaric acid] | 4.22 |
| CC#CC(=O)N1CC[C@@H](n2c(=O)n(-c3ccc(Oc4ccccc4)cc3)c3c(N)ncnc32)C1 [ONO-4059 (GS-4059) hydrochloride] | -0.67 |
| CCN1CCN(Cc2ccc(Nc3ncc(F)c(-c4cc(F)c5nc(C)n(C(C)C)c5c4)n3)nc2)CC1 | 1.39 |
| CN(C)C[C@@H]1CCn2cc(c3ccccc32)C2=C(C(=O)NC2=O)c2cn(c3ccccc23)CCO1 | 0.08 |
| CN1CCN(Cc2ccc(NC(=O)Nc3ccc(Oc4ccnc(N)n4)cc3)cc2C(F)(F)F)CC1 | 1.46 |
| O=C(NOCCO)c1ccc2cncn2c1Nc1ccc(I)cc1F | -0.37 |
| CCCCCCCCCCCCc1ccc(S(=O)(=O)Nc2nncs2)cc1 | -0.22 |
